Measurements taken from PubChem BioAssay.

tested on: Fibrinogen (Alexa647-labelled); assay: Alexa647-fibrinogen binding to printed small molecules – biochemical, small-molecule microarray, 635/667 nm fluorescence, artefact control for SMM control-protein annotation, profiling panel (AID 1131); settings: fibrinogen-A647 binding fluorescence, higher = more signal;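 note: z-score merges 667 nm fluorescence with per-spot signal-to-noise over triplicate slides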

Compound | composite z-score
O=C1[C@H]2[C@H]3[C@H](O)[C@H](O)CC(=NOCc4ccccc4)[C@@H]3CC[C@H]2C(=O)N1C[C@@H]1CCCO1 | 0.237
CC(=O)OC[C@H]1O[C@H](C#Cc2ccccc2)C=C[C@@H]1OC(C)=O | 0.81
CCOC(=O)[C@H](CC(C)C)NC(=O)CCC1CC(OC(=O)NCCc2ccc(F)cc2)CC2(CCCC(COC(=O)NCCOc3ccccc3)O2)O1 (stereo not given in full) | 0.985
C#CCCCON=C1C[C@@H](O)[C@@H](O)[C@@H]2[C@@H]3C(=O)N(CC)C(=O)[C@@H]3CC[C@@H]12 | 0.0609
CC(C)=CCCC(C)=CCON=C1C[C@@H](O)[C@@H](O)[C@@H]2[C@@H]3C(=O)N(c4cccc(Oc5ccccc5)c4)C(=O)[C@@H]3CC[C@@H]12 | 0.589
O=C1[C@H]2[C@H]3[C@H](O)[C@H](O)CC(=NOC[C@@H](O)COCc4ccco4)[C@H]3CC[C@H]2C(=O)N1C[C@@H]1CCCO1 | -1.27
CC(CCN1CCc2nc(-c3ccccc3)c(-c3ccccc3)cc2C1)=NOC[C@@H](O)[C@H]1O[C@@H]2OC(C)(C)O[C@@H]2[C@H]1O | 0.925
CCOC(=O)[C@H](CC(C)C)NC(=O)CCC1CC(OC(=O)NCc2ccc3c(c2)OCO3)CC2(CCCC(COC(=O)NCCCN3CCCC3=O)O2)O1 (stereo not given in full) | 0.741

molecular target: Follistatin (Homo sapiens) (UniProt P19883); assay: FST protein binding to printed compounds – biochemical, small-molecule microarray, 635/667 nm fluorescence, primary screen (AID 1132); settings: 635 nm fluorescence, higher = more signal
Sequence (P19883 whole entry, looked up): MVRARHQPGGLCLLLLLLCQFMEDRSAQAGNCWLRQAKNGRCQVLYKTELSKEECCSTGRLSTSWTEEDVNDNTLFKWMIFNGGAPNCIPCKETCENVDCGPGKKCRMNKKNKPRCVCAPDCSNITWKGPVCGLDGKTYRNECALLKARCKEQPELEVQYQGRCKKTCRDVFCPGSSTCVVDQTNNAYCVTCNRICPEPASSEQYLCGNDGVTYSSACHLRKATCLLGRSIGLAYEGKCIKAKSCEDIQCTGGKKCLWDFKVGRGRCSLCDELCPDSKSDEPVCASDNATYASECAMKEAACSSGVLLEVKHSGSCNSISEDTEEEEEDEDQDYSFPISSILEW

Compound | composite z-score
O=C1[C@H]2[C@H]3[C@H](O)[C@H](O)CC(=NOC[C@@H](O)COCc4ccco4)[C@@H]3CC[C@H]2C(=O)N1C[C@@H]1CCCO1 | 0.907
CC(C)=NOC[C@@H](C)[C@H](OCc1ccccc1)C(C)C | -0.476
C=CC[C@@H]1C=C[C@H](ON=C(C)CCN2CCc3nc(-c4ccccc4)c(-c4ccccc4)cc3C2)[C@@H](CO)O1 | 0.787
CC(=O)OC[C@H]1OC(ON=CC[C@@H]2C=C[C@H](OC(C)=O)[C@@H](COC(C)=O)O2)[C@H](OC(C)=O)[C@@H](OC(C)=O)[C@@H]1OC(C)=O (stereo not given in full) | -0.494
CON=CC[C@@H]1C=C[C@H](OC(C)=O)[C@@H](COC(C)=O)O1 | 0.606
COC(=O)CC=C[C@@H](C)[C@@H](C=NO[C@@H]1O[C@H](COC(C)=O)[C@@H](OC(C)=O)[C@H](OC(C)=O)[C@H]1OC(C)=O)OC | -0.186
COC(=O)CC=C[C@@H](C)[C@@H](C=NO[C@H](C)c1cn([C@H](CO)Cc2ccccc2)nn1)NS(=O)(=O)c1ccc(C)cc1 | 0.268
CCOC(=O)[C@H](CC(C)C)NC(=O)CCC1CC(OC(=O)NCc2cccc3ccccc23)CC2(CCCC(COC(=O)NCC3CCCCC3)O2)O1 (stereo not given in full) | 0.62
COc1cccc([C@H]2Oc3ccc(OC)cc3C(=NO[C@H](C)c3cn([C@H](CO)Cc4ccccc4)nn3)[C@@H]2O)c1 | -0.0053
CCOC(=O)[C@H](Cc1ccccc1)NC(=O)CCC1CC(OC(=O)NCCc2ccc(F)cc2)CC2(CCCC(COC(=O)NCCCN3CCCC3=O)O2)O1 (stereo not given in full) | 0.578
COC(=O)[C@H](C)NC(=O)CCC1CC(OC(=O)NCCc2ccc(F)cc2)CC2(CCCC(COC(=O)NCCC(C)C)O2)O1 (stereo not given in full) | 0.577
O=C1C=C[C@@H](O)[C@@H]2[C@@H]3C(=O)N(c4ccc(F)cc4F)C(=O)[C@@H]3CC[C@@H]12 | 0.791
CCOC(=O)[C@H](CC(C)C)NC(=O)CCC1CC(OC(=O)NCc2cccc3ccccc23)CC2(CCCC(COC(=O)NCCCN3CCCC3=O)O2)O1 (stereo not given in full) | 0.745
CCOC(=O)[C@H](CC(C)C)NC(=O)CCC1CC(OC(=O)NCc2cccc3ccccc23)CC2(CCCC(COC(=O)NCCc3ccc(Cl)cc3)O2)O1 (stereo not given in full) | 0.547
CO[C@H]1COC(=O)CC=C[C@@H](C)[C@H](NS(=O)(=O)c2ccc(C)cc2)COC(=O)CCC[C@@H]1C | 0.785
CC(=O)OC[C@H]1O[C@@H](ON=C(C)CCN2CCCc3nc(C)c(C)cc32)[C@H](OC(C)=O)[C@@H](OC(C)=O)[C@@H]1OC(C)=O | 0.881
CCOC(=O)CCN1C(=O)[C@H]2[C@H]3[C@H](O)[C@H](O)CC(=NNC(=O)OCc4ccccc4)[C@@H]3CC[C@H]2C1=O | 0.937
CC=CC1=C(CO)C(=O)[C@@H]2O[C@@H]2C1=O | 1.44
O=C1[C@H]2[C@H]3[C@H](O)[C@H](O)CC(=NOCc4ccccc4)[C@H]3CC[C@H]2C(=O)N1Cc1ccc2c(c1)OCO2 | 0.214

Compound | composite z-score
COC(=O)CC=C[C@@H](C)[C@@H](C=NOCC[C@@H]1C=C[C@H](OC(C)=O)[C@@H](COC(C)=O)O1)OC | 0.73
O=C(NN=C1C[C@@H](O)[C@@H](O)[C@@H]2[C@@H]3C(=O)N(Cc4ccccc4)C(=O)[C@@H]3CC[C@@H]12)OCc1ccccc1 | 0.165
CO[C@H]1COC(=O)CCC[C@@H](C)[C@H](OC)COC(=O)[C@@H]2CCCN2C(=O)CC=C[C@@H]1C | 1.33
CCOC(=O)[C@H](CC(C)C)NC(=O)CCC1CC(OC(=O)NCc2ccc3c(c2)OCO3)CC2(CCCC(COC(=O)NCc3cccc(C(F)(F)F)c3)O2)O1 (stereo not given in full) | 0.337
CC(C)CON=C1C[C@@H](O)[C@@H](O)[C@@H]2[C@@H]3C(=O)N(c4ccc(F)cc4F)C(=O)[C@@H]3CC[C@H]12 | 0.714
CO[C@@H]1COC(=O)CC=C[C@@H](C)[C@@H]2C=C[C@H](O)[C@@H](COC(=O)CC=C[C@H]1C)O2 | 1.45
CC(CCN1CCc2nc(-c3ccccc3)c(-c3ccccc3)cc2C1)=NOC[C@@H](O)COCc1ccco1 | 1.15
C[C@H]1CC[C@H]2C(=O)O[C@H](COc3ccc(C(C)(C)C)cc3)CN2[C@@H]1c1ccc(Br)cc1 | 0.0469
CCC1=NOC(CCC2CC(OC(=O)NCc3cccc4c3OCO4)CC3(CCCC(COC(=O)NCCc4ccccc4OC)O3)O2)C1 (stereo not given) | 0.505
C=CC[C@@H]1C=C[C@H](ON=C2[C@H]3CCn4c(=O)n(-c5ccccc5)c(=O)n4[C@H]3[C@H](O)[C@@H]3O[C@H]23)[C@@H](CO)O1 | 0.489
O=C1[C@H]2[C@H]3[C@H](O)[C@H](O)CC(=NOCc4ccccc4)[C@@H]3CC[C@H]2C(=O)N1C[C@@H]1CCCO1 | -0.0829
CC(=O)OC[C@H]1O[C@H](C#Cc2ccccc2)C=C[C@@H]1OC(C)=O | 0.272
CCOC(=O)[C@H](CC(C)C)NC(=O)CCC1CC(OC(=O)NCCc2ccc(F)cc2)CC2(CCCC(COC(=O)NCCOc3ccccc3)O2)O1 (stereo not given in full) | 0.826
C#CCCCON=C1C[C@@H](O)[C@@H](O)[C@@H]2[C@@H]3C(=O)N(CC)C(=O)[C@@H]3CC[C@@H]12 | 0.759
CC(C)=CCCC(C)=CCON=C1C[C@@H](O)[C@@H](O)[C@@H]2[C@@H]3C(=O)N(c4cccc(Oc5ccccc5)c4)C(=O)[C@@H]3CC[C@@H]12 | 0.612
O=C1[C@H]2[C@H]3[C@H](O)[C@H](O)CC(=NOC[C@@H](O)COCc4ccco4)[C@H]3CC[C@H]2C(=O)N1C[C@@H]1CCCO1 | 0.987
CC(CCN1CCc2nc(-c3ccccc3)c(-c3ccccc3)cc2C1)=NOC[C@@H](O)[C@H]1O[C@@H]2OC(C)(C)O[C@@H]2[C@H]1O | 0.521
CCOC(=O)[C@H](CC(C)C)NC(=O)CCC1CC(OC(=O)NCc2ccc3c(c2)OCO3)CC2(CCCC(COC(=O)NCCCN3CCCC3=O)O2)O1 (stereo not given in full) | 0.476
